Laboratory results from PubChem BioAssay (NCI).
Values joined by “and” are separate entries in the source; they are usually repeats but may differ in a detail not shown here. Identical values can stand only once. The panel holds about 83,000 compounds, 20% with a hit somewhere; the sample as a whole holds those more often.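 Single-dose data. Exposure time 48 hours. Values below 10 considered active.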 Values without a mark were called inactive. Active and inactive are the calls of the source.

Legend:
Assay in all cases: NCI-60 one-dose screen, 48 h (100 = growth as untreated, 0 = no growth, -100 = all killed)
Details in all cases: 10 µM unless noted
[1] = tested on: HCT-15 colon
[2] = tested on: HT29 colon
[3] = tested on: SNB-75 CNS
[4] = tested on: SNB-19 CNS
[5] = tested on: U251 CNS
[6] = tested on: PC-3 prostate
[7] = tested on: SK-MEL-5 melanoma
[8] = tested on: UACC-62 melanoma
[9] = tested on: LOX IMVI melanoma
[10] = tested on: SK-MEL-28 melanoma

SMILES | growth [1] | growth [2] | growth [3] | growth [4] | growth [5] | growth [6] | growth [7] | growth [8] | growth [9] | growth [10]
CN(C)CCN1C(=O)c2c(c3c4ccccc4n4c3c3c2c2ccccc2n3C2CC(O)C(O)C4(C)O2)C1=O (stereo not given) | 15.5% | 6.62% (active) | 23.3% | 17.1% | 17.9% | 30.2% | 34.4% | 21.8% | 1.87% (active) | 64.5%
C=C(C)[C@@H]1CC[C@]2(C)[C@H](CC(=O)N[C@H]3[C@@H]4C[C@](C)(C(=O)OC)CC[C@]4(C)CC[C@]32C)[C@@]1(C)CCC#N | 68.6% | 70.9% | 96.5% | 89% | 79.9% | 42.9% | 49.7% | 68.3% | 96.9% | 104%
CN(C)c1ccc2nc3ccc(=O)cc-3sc2c1 | 36.2% and 37.2% | 39.9% and 40.7% | 94.9% and 36.7% | 55.8% and 45.9% | 21.2% and 33.3% | 29.7% and 33% | -94.8% (active) and -89.9% (active) | 32.5% and 32.9% | 5.56% (active) and 5.52% (active) | 77.6% and 63%
O=C(Nc1ncc(Cc2cccc(C(F)(F)F)c2)s1)c1ccc2c(c1)OCCO2 | 8.27% (active) | 4.83% (active) | 25.5% | 42.9% | 16.7% | 28.3% | -21.5% (active) | 39.9% | 40.8% | 73.1%
Nc1nc2ccccc2c2c(=O)c3ccc(Cl)cc3sc12 | 101% | 98% | 96.3% | 102% | 84.8% | 89.9% | 104% | 92.5% | 98% | 110%
CCNC(=O)Nc1ncccc1OCc1ccc(F)cc1 | 99.7% | 95.5% | 102% | 102% | 96.8% | 103% | 101% | 94.6% | 94.6% | 113%
Cc1ccc(/C=C/c2c(C(=O)/C=C/c3ccccc3)c(C)nc3ccccc23)cc1 | -24.6% (active) | 0.173% (active) | 29% | 15.7% | -5.93% (active) | 31.3% | 32.3% | 29.2% | -79.4% (active) | 24.3%
COc1ccc(/C(C)=C(\c2ccc(OCCN3CCCCCC3)cc2)c2ccc(OC(=O)C3CCCCC3)cc2)cc1 | -76.7% (active) | -71% (active) | -11.1% (active) | 3.58% (active) | -84.9% (active) | -49.8% (active) | -99.7% (active) | -73.7% (active) | -93.5% (active) | -84.5% (active)
COc1nc2ccc(C)cc2cc1/C=[N+](\[O-])c1ccccc1 | 77.2% | 95.1% | 79.5% | 86.6% | 95.4% | 68.2% | 96.2% | 76.6% | 77.8% | 97.6%
O=C(CN1C(=O)S/C(=C\C(Cl)=C\c2ccccc2)C1=O)NC1C=CS(=O)(=O)C1 (stereo not given) | -18.1% (active) | -6.75% (active) | 19% | 40.4% | 16.9% | 19.7% | 17.1% | -19.2% (active) | -73.5% (active) | -9.63% (active)
CC(=O)N1N=C(c2ccc(F)cc2)CC1c1sc(N(C)Cc2ccccc2)nc1Cl (stereo not given) | 88.5% | 94.4% | 92.3% | 101% | 98.5% | 86.3% | 103% | 81.2% | 96.4% | 114%
COc1ccc2c(c1)CC[C@@H]1[C@@H]2CC[C@]2(C)C3C(=CCC4C(=O)N(c5ccccc5)C(=O)C43)C[C@@H]12 (stereo not given in full) | 88.5% | 71.3% | 79.8% | 108% | 87.5% | 51.1% | 89.9% | 64.5% | 83.6% | 105%
Cc1ccc(Nc2nc(-c3cc(O)c(C)c(C)c3O)cs2)cc1 | 76.7% | 112% | 102% | 110% | 97.2% | 71% | 97.6% | 92.7% | 75.1% | 115%
N#Cc1c(-c2cccc(F)c2)cc(-c2cccnc2)[nH]c1=O | 104% | 104% | 97.1% | 99.9% | 101% | 101% | 104% | 97.5% | 98.8% | 104%
COc1cc(-c2nn(-c3cccc(NC(=O)CCN4CCN(C)CC4)c3)cc2-c2ccncc2)ccc1Cl | 21.2% | -17.4% (active) | -5.41% (active) | 44% | 21.5% | 14% | 8.48% (active) | 28.2% | -16% (active) | 16.9%
N#C/C(=N\Nc1ccc(Cl)cc1)C(=O)Nc1cc(-c2ccccc2)nn1-c1ccccc1 | 9.38% (active) | 34.1% | 62.1% | 30.4% | 23.1% | 6.71% (active) | -31% (active) | 3.27% (active) | 73.5% | 38.6%
C=CCN1C=CC(=O)[C@H](O[Si](C)(C)C(C)(C)C)[C@@H]1/C=C/c1ccccc1 | -70.7% [100 µM] (active) | -73% [100 µM] (active) | -87.9% [100 µM] (active) | -92% [100 µM] (active) | -39.6% [100 µM] (active) | -76.2% [100 µM] (active) | -84.9% [100 µM] (active) | -78.2% [100 µM] (active) | -43.9% [100 µM] (active) | -68.2% [100 µM] (active)
COc1ccc(Cl)cc1Nc1nc(C(F)(F)F)ccc1C(=O)N/N=C/c1ccc(N(C)C)cc1 | 87.3% | 107% | 88.8% | 86% | 92.6% | 97.3% | 95.6% | 102% | 95.2% | 88.2%
C=CCNC(=O)Cc1c(-c2ccc(OC)cc2)oc2c(OC)c3c(c(OC)c12)OCO3 | 86.7% | 86.5% | 96.4% | 95.3% | 105% | 95.2% | 96.3% | 89% | 93% | 109%
COc1ccc(C(=O)N/N=C/c2ccc(O)cc2O)cc1Nc1ccnc(C(F)(F)F)c1 | 40.1% | 37.4% | 26.4% | 34.2% | 28.3% | 64.5% | 24.2% | 1.67% (active) | 8.4% (active) | 42.9%
CCCCC1=C(Br)C(=O)c2nc(C)ccc2C1=O | 95.5% | 107% | 84.4% | 92.5% | 89.6% | 80.3% | 92.6% | 84.9% | 89.1% | 105%
CCOC(=O)c1cnn(-c2ccc(S(N)(=O)=O)cc2)c1N | 108% | 102% | 78.1% | 100% | 103% | 103% | 113% | 97.5% | 96.9% | 106%
Oc1ccccc1C=Nc1ccc(N2CCN(c3ccccc3)CC2)cc1 | 99.8% | 99.5% | 79.9% | 107% | 99.9% | 77.8% | 97.2% | 95.4% | 98.5% | 109%
O=C(Oc1ccc(CO[N+](=O)[O-])cc1)c1ccccc1 | -83% (active) | -60% (active) | -97.9% (active) | -78.8% (active) | -91.2% (active) | -91.7% (active) | -96.1% (active) | -76.3% (active) | -87.4% (active) | -71.9% (active)
COc1ccc2nc3cc(Cl)ccc3c(NCCCNCCC(C)O)c2c1 (stereo not given) | 2.36% (active) | 4% (active) | -58.8% (active) | -25.6% (active) | -41.4% (active) | -50% (active) | -96.7% (active) | -57% (active) | -68% (active) | -59.3% (active)
